# PubChem BioAssay (Tox21)
# Active and inactive are the calls of the source. Calls come from the whole dose curve.
# Experiment: G protein-coupled receptor (GPCR) small molecule agonists, calcium flux assay: HEK293 wild type cell line counter screen (AID 1920065)
# Conditions: HEK293 WT calcium flux, fluorescence, agonist mode; series mostly up to 57.6 µM; activation: at the top concentration
# Excerpt: U.S. Tox21 Program National Center for Advancing Translational Sciences [NCATS] Division of Preclinical Innovation [DPI] U.S. Environmental Protection Agency [EPA] National Institutes of Environmental Health Sciences [NIEHS] National Toxicology Program [NTP] U.S. Food and Drug Administration [FDA] Assay overview: The increased intracellular calcium release that occurred upon G protein-coupled receptor (GPCR) activation led to the frequent use of calcium flux assays to detect GPCR activation. For the purpose of studying and screening compounds that may activate GPCR, receptor-overexpressing models were typically generated using Hek293 wild-type (WT) cells. In order to eliminate the compounds that may have induced calcium release for non-specific activation, a counter-assay utilizing calcium flux on Hek293 WT cells was performed. The data were formulated in order to serve as a control for any calcium flux detection utilizing Hek293 cells with either GPCR overexpression or gene modification. The procurement of Hek293 WT cells from ATCC. Fluorescence intensity can be utilized to determine the activation of the compound in a calcium flux assay. As a counter control, this cell line was utilized to screen the Tox21 10K compound library.
# Assay Protocol Summary: Hek293 cells were dispensed at 1500cells/4uL/well in 1536-well black wall/clear bottom plates using a multidrop dispenser. After the assay plates were incubated at a 37 C/5% CO2 incubator for 18 hours, 4 uL of Calcium Dye Solution was added to each well. The plates were incubated at 37 C for 1 hour. For agonist mode, 23 nL of compounds dissolved in DMSO, positive control (ATP) or DMSO only was transferred to the assay plate by a pin tool station. The fluorescence intensity in the plates was measured using FDSS 7000EX kinetic plate reader with a filter set of Ex/Em=480/540 for 3 min at 1 sec intervals. Each test compound was measured at 15 concentrations and in triplicates.
# % is set by controls: 0 for no effect and ±100 for the full control effect.
row,SMILES,activation
1,CCN(CC)C(=O)N(CC)CC,-1.24% (inactive)
2,c1ccc(-c2nn[nH]n2)cc1,-0.891% (inactive)
3,CC(C=O)Cc1ccc(C(C)C)cc1 (stereo not given),1.09% (inactive)
4,O=C(O)CCNC(=O)c1ccccc1,-2.02% [at 26.5 µM] (inactive)
5,CCCCC(CC)COC(=O)c1ccccc1O (stereo not given),-0.802% [at 26.5 µM] (inactive)
6,Oc1ccc(Cl)c2cccnc12,0.929% [at 26.5 µM] (inactive)
7,O=C(O)CCN(C1(C(=O)NO)CCCC1)S(=O)(=O)c1ccc(Oc2ccc(F)cc2)cc1,2.88% (inactive)
8,O=C1OC(=O)C2C3C=CC(C3)C12 (stereo not given),1.03% (inactive)
9,CC1(C)C(=O)C(C)(C)C1=O,0.0474% (inactive)
10,CCc1nnc(NS(=O)(=O)c2ccc(N)cc2)s1,0.412% [at 26.5 µM] (inactive)
11,COc1ccccc1N1CCN(CCCNc2cc(=O)n(C)c(=O)n2C)CC1,-0.332% [at 26.5 µM] (inactive)
12,N#Cc1ccc(C(=O)O)cc1,-1.06% (inactive)
13,OCCCO,-0.306% (inactive)
14,CN(C)CCN(Cc1ccc(Cl)cc1)c1ccccn1,-0.0853% [at 26.5 µM] (inactive)
15,C=CC(C)(CCC=C(C)C)OC(=O)C(C)C (stereo not given),0.165% (inactive)
16,C=CCOc1c(Br)cc(Br)cc1Br,0.116% (inactive)
17,CCCCCCC,-0.278% (inactive)
18,Nc1ccc(S(=O)(=O)Nc2ccccn2)cc1,-0.469% [at 26.5 µM] (inactive)
19,O=C1C(=O)c2ccccc2C(O)=C1C1CCC(c2ccc(Cl)cc2)CC1 (stereo not given),-0.374% [at 26.5 µM] (inactive)
20,C[C@@H]1C[C@H]2[C@@H]3CCC4=CC(=O)C=C[C@]4(C)[C@@]3(F)[C@@H](O)C[C@]2(C)[C@H]1C(=O)CO,-0.0279% [at 26.5 µM] (inactive)

row,SMILES,activation
1,O=C1c2ccccc2C(=O)c2cc(O)ccc21,-0.732% (inactive)
2,CCOc1ccc(NC(=O)OC(C)C)cc1OCC,-3.04% (inactive)
3,CCN(CC)c1ccc(C=O)cc1,-1.05% (inactive)
4,CCN(CC)CCOC(=O)C1(c2ccccc2)CCCC1,1.71% [at 26.5 µM] (inactive)
5,O=C1NCN(c2ccccc2)C12CCN(CCCC(c1ccc(F)cc1)c1ccc(F)cc1)CC2,-0.183% [at 26.5 µM] (inactive)
6,CN(C)CCC=C1c2ccccc2C=Cc2ccccc21,0.92% [at 26.5 µM] (inactive)
7,CCCCCCCCCCCCCCCC[N+](C)(C)CCN(Cc1ccc(OC)cc1)c1ncccn1,1.37% [at 26.5 µM] (inactive)
8,CCC1=C(C)CN(C(=O)NCCc2ccc(S(=O)(=O)NC(=O)NC3CCC(C)CC3)cc2)C1=O (stereo not given),-1.16% [at 26.5 µM] (inactive)
9,CCN(CC)C(=O)/C(C#N)=C/c1cc(O)c(O)c([N+](=O)[O-])c1,-0.291% [at 26.5 µM] (inactive)
10,CCCCCCCCCC[N+](C)(C)[O-],-0.4% (inactive)
11,CC(C)(O)c1ccc(CNC(=O)c2cccnc2Oc2ccc3nonc3c2)cc1,0.0027% (inactive)
12,Cc1ccco1,0.0087% (inactive)
13,CSc1cnc(C)cn1,1.8% [at 150 µM] (inactive)
14,CCOC(=O)[C@H](CCc1ccccc1)N[C@@H](C)C(=O)N1CCC[C@H]1C(=O)O,-0.0004% [at 26.5 µM] (inactive)
15,CC(=O)Nc1cccc(C)c1,1.33% (inactive)
16,O=S(O)O,-0.558% [at 11.8 µM] (inactive)
17,Oc1cc2ccccc2cc1O,-0.208% (inactive)
18,NS(=O)(=O)Cc1noc2ccccc12,-0.0114% [at 26.5 µM] (inactive)
19,CCCCCN=C(N)N/N=C/c1c[nH]c2ccc(OC)cc12,-1.69% [at 26.5 µM] (inactive)
20,CC(=O)OCC(=O)[C@@]1(O)CCC2C3CCC4=CC(=O)CC[C@]4(C)C3[C@@H](O)C[C@@]21C (stereo not given in full),1.13% [at 26.5 µM] (inactive)
